Screening data as filed in PubChem.
Most compounds without a hit are left out; they make up all but 3.8% or so of the library.
Candida biofilm: kills Candida albicans biofilms; C. albicans biofilm + clotrimazole, Alamar Blue; inhibition, % at 6 µM; 0.14% of 85,000 active; AID 834;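 active means inhibition above 20%; inactive means inhibition below 20%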;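 further: preformed 24 hr biofilms exposed to compound for 48 hr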
Smad3 inh: Smad3 (human) transcription factor binding inhibition; P84022; TR-FRET Smad3/Dy647-FoxH1 peptide binding, europium anti-His; inhibition, % at 25 µM; 0.29% of 88,000 active;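 active means compounds that reduce the energy-transfer binding signal between the protein and its labelled peptide by more than half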
ERa SRC1 inh: ER-alpha (human) coactivator binding inhibition; TR-FRET ER-alpha LBD / SRC-1 peptide, estradiol-bound; inhibition, % at 25.6 µM; 1.7% of 86,000 active; in the data active means inhibition above about 50%
Target sequence (P03372 whole entry, looked up, the tested form may be a part): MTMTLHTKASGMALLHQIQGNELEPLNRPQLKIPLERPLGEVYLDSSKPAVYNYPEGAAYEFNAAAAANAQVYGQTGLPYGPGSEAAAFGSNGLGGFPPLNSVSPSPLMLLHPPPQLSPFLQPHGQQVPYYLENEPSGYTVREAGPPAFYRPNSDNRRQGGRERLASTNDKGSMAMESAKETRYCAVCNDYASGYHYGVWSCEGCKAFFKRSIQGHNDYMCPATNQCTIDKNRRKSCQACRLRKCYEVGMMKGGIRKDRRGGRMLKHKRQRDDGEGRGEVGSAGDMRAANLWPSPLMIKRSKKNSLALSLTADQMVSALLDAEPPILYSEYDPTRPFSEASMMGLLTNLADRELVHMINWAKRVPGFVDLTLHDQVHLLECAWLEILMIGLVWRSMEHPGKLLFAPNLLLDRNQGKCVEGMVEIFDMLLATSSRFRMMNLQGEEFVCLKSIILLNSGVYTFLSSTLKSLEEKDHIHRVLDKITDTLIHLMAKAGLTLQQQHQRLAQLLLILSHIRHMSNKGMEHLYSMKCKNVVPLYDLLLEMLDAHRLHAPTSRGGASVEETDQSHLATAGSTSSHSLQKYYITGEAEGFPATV
ERa coact pot: ER-alpha (human) coactivator binding potentiation; TR-FRET ERalpha-LBD/SRC-Cy5 coactivator binding, 2 h; 100 = basal binding, no effect; 1.3% of 86,000 active; P03372; AID 639; coactivator binding (% of control), % at 25.6 µM; in the data active means activity above about 200%;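 further: binding measured in presence of low estradiol as agonist stimulus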
MT1-MMP txn act: activates MT1-MMP transcription | HT1080 MT1-MMP promoter luciferase reporter, luminescence, overnight; stronger effect = higher value | activation factor at 10 µM | 0.16% of 86,000 active;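 active means activation factor of at least 2 for MT1-MMP transcription at 10 µM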
ERb coact inh: ER-beta (human) coactivator binding inhibition. TR-FRET ER-beta LBD / SRC1-Cy5 peptide binding; receptor agonist-loaded with 1 µM estradiol. Q92731. 1.3% of 86,000 active. AID 633. inhibition, % at 25.6 µM;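 active means compounds whose percent inhibition of the receptor-coactivator binding signal exceeds about 50% in the single-dose screen, limit read from the data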
Numbers stand for hits; – = inactive; · = no result shown; [ ] = remark or other dose.

SMILES | Candida biofilm | Smad3 inh | ERa SRC1 inh | ERa coact pot | MT1-MMP txn act | ERb coact inh
C[N+]1(CCC(=O)c2ccco2)CC2CCC(CC2)C1 (configuration not stated) | · | – | · | · | · | ·
C/C(N)=C(/C#N)C(=O)CSc1nnnn1-c1ccccc1 | – | – | 85[fluorescence artefact?] | – | – | 90[fluorescence artefact?]
C[C@@H](NC(=O)C1(N)CCCC1)C(=O)O | · | – | · | · | · | ·
Cc1cccc(NC(=O)C2CCN(c3nc(C)cc(C)n3)CC2)c1 | – | – | – | – | – | 55[fluorescence artefact?]
COc1cc(C(=O)Nc2nnc(-c3sccc3C)s2)cc(OC)c1OC | – | – | – | 476 | – | –
Cc1nc(-c2ccc3c(c2)OCO3)cs1 | – | – | – | – | – | –
CCOC(=O)C1=C(O)/C(=C/N(C)C)N=C1C | – | – | – | – | – | –
COc1ccc(OC)c2sc(NC(=O)c3ccc(Cl)s3)nc12 | · | · | · | · | – | ·
O=C(O)C/C(=C/c1ccco1)C(=O)O | · | – | · | · | · | ·
Nc1c(C(=O)Nc2ccccc2)sc2nc(-c3ccco3)ccc12 | – | – | 69[fluorescence artefact?] | – | – | 58[fluorescence artefact?]
Cc1nn(-c2ccccc2)c(C)c1C(=O)OCC(=O)N1CC(=O)Nc2ccccc21 | – | – | – | – | – | –
Cc1nnc(NC(=O)c2ccc(-c3cccc(C(F)(F)F)c3)o2)s1 | – | – | – | 288 | – | –
N#Cc1c(SCC(N)=O)nsc1SCc1ccccc1Cl | – | – | – | – | – | 98.9[fluorescence artefact?]
Cc1nc2ccccc2nc1-c1ccc(N=[N+]([O-])c2ccc(-c3nc4ccccc4nc3C)cc2)cc1 | · | – | · | · | · | ·
Cc1cc(Br)c2c(c1)=C(c1sc(N3CCCCCC3)nc1O)C(=O)N=2 | – | – | 74[fluorescence artefact?] | – | – | –
Cc1ccc2cc(CN(CC3CCCO3)C(=O)c3ccco3)c(=O)[nH]c2c1C (configuration not stated) | – | – | – | – | – | 54
CSc1nc2ccc3nc(NC(=O)c4cccs4)sc3c2s1 | – | – | 69[fluorescence artefact?] | – | – | 79[fluorescence artefact?]
COC(=O)C1=C(O)/C(=C\c2ccc(CNC(=O)C(=O)Nc3ccc(C)cc3)o2)N=C1C | – | – | 72.3[fluorescence artefact?] | – | – | –
N#Cc1c(NC(=O)CN2CCCCC2)sc2c1CCC2 | – | – | – | – | · | –
O=C(O)CC(CC(=O)Nc1nncs1)c1ccccc1 (configuration not stated) | – | – | – | – | – | –
COC(=O)c1ccccc1NC(=O)c1sc(N)nc1C | – | – | – | – | – | –
O=C(O)c1ccc(C(=O)O)c(C(=O)O)c1.[NH-][C@@H]1CCCC[C@H]1[NH-].[Pt] | · | – | · | · | · | ·
O=C(Nc1ccccc1F)c1cc2nc(C(F)F)cc(C(F)F)n2n1 | – | – | – | – | – | –
CCC(O)CNc1nc(-n2nc(C)cc2C)nc2sc3c(c12)CCCC3 (configuration not stated) | – | – | – | 203 | – | –
CCC/C=C(\CCC)C(NP(=O)(c1ccccc1)c1ccccc1)c1ccc(-c2ccccc2)cc1 (configuration not stated) | · | · | · | · | – | ·
SMILES | Candida biofilm | Smad3 inh | ERa SRC1 inh | ERa coact pot | MT1-MMP txn act | ERb coact inh
O=C1C2=C(Nc3cc([N+](=O)[O-])ccc3N2)O[C@H]1c1ccc([C@H]2OC3=C(Nc4ccc([N+](=O)[O-])cc4N3)C2=O)cc1 | · | – | · | · | · | ·
COC(=O)CSc1ncnc2c1sc1nc(N3CCOCC3)c3c(c12)CCCC3 | – | – | – | 391[fluorescence artefact?] | – | –
Cc1cc(NC(=O)CSc2nnc(-c3ccco3)o2)no1 | – | – | – | 255[fluorescence artefact?] | – | –
CCOC(=O)C1=C(C)N(CCCCCC(=O)O)C(=O)NC1c1ccccc1OS(=O)(=O)c1ccccc1[N+](=O)[O-] (configuration not stated) | · | · | · | · | – | ·
Nc1cc(C(=O)O)[nH]c(=O)n1 | · | – | · | · | · | ·
CCCCCSc1nc2c(cnn2-c2ccccc2)c(=O)[nH]1 | – | – | – | 282.9[fluorescence artefact?] | – | –
O=C(Nc1nc(-c2ccncc2)cs1)c1ccc(S(=O)(=O)N2CCOCC2)cc1 | – | – | – | 239 | – | –
c1ccc(-c2nn3c(-c4ccco4)nnc3s2)nc1 | – | – | – | – | – | –
CC(C)c1ccc(-c2c(C#N)c(N)nc(SCC(=O)N3CCCCCC3)c2C#N)cc1 | – | – | – | 260[fluorescence artefact?] | – | –
O=C(Cc1sc(-c2ccccc2Cl)nc1-c1ccccc1)Nc1ccccc1 | – | – | – | 234.7[fluorescence artefact?] | – | –
N#Cc1cc2ccccc2nc1SCc1cccnc1 | – | – | – | 306[fluorescence artefact?] | · | –
